# The full data set covers some 8,800 targets. This sample favours those with a hit. About 0.5% of all pairs of compound and target were hits. Unmarked numbers belong to inactive results.
# Columns and labels:
# Assay in all cases: log2 fold change, soluble protein after heating vs DMSO (PISA); higher = thermal stabilisation; K562 lysate, 10 uM; active = over 0.2 and 3.5 SD of the protein, either way, in both replicates (recomputed)
# ibrutinib = compound: C=CC(=O)N1CCC[C@@H](n2nc(-c3ccc(Oc4ccccc4)cc3)c3c(N)ncnc32)C1 [ibrutinib]
# Outline: (§1)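 Log-two fold change in thermal stability relative to solvent controls is reported from duplicates. For each sample, crude K562 extract from dounce-homogenised pellets in PBS pH 7.4 with 1 mM MgCl2, at 1 mg/mL protein, was treated with 10 μM compound for 30 min. Aliquots heated for 3 min across 48°C-58°C were pooled, brought to 0.5% NP-40 at 4°C and cleared at 21,000xg for 90 min. The supernatant was quantified by TMTpro 16plex LC-MS/MS with channel sums equalised.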
# ralimetinib = compound: CC(C)(C)Cn1c(N)nc2ccc(-c3[nH]c(C(C)(C)C)nc3-c3ccc(F)cc3)nc21 [ralimetinib]
# Outline: as §1
# [1] = compound: CC(C)(O)CC(=O)NCCn1ccc2ncnc(Nc3ccc(Oc4cccc(C(F)(F)F)c4)c(Cl)c3)c21
# Outline: as §1
# [2] = compound: CC(C)C1=C2N=C(C=C(N2N=C1)NCC3=CC=CC=C3)NCCCCCCN
# Outline: as §1
# [3] = compound: CC1=C(C(CC(=O)N1)C2=CC=C(C=C2)C(F)(F)F)C(=O)NC3=C(C=C4C(=C3)C=NN4)F
# Outline: as §1
# [4] = compound: CC1=C(C2=C(C=C1)C(=O)C3=CC=CC=C3N2CCCN)C
# Outline: as §1
# [5] = compound: CC1=C(C=C(C=C1)NC(=O)C2=CC(=CC=C2)N(C)C)NC(=O)C3=CC=C(C=C3)O
# Outline: as §1
# [6] = compound: CC(=O)c1cnc2ccc(-c3cc(Cl)c(O)c(Cl)c3)nc2c1N[C@H]1CC[C@H](CN(C)C)CC1
# Outline: as §1
# [7] = compound: CC1=C(C=C(C=C1)NC(=O)C2=CC(=CC=C2)C(C)(C)C#N)NC3=CC4=C(C=C3)N=CN(C4=O)C
# Outline: as §1
# [8] = compound: CC1=CC=C(C=C1)SC2=C3C=C(SC3=CN=C2)C(=O)N
# Outline: as §1
# UniProt Q6EEV4, sequence (Q6EEV4 whole entry, looked up): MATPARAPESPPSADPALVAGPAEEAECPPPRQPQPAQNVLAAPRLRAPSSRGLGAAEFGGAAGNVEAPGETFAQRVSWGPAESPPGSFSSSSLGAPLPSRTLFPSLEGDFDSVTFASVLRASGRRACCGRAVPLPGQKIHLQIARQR
# UniProt Q16378, sequence (Q16378 whole entry, looked up): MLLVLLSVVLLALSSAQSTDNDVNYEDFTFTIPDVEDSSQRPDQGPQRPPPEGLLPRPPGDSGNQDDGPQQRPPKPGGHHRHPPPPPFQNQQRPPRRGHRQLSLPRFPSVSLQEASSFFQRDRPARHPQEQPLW
# UniProt P11309, sequence (P11309 whole entry, looked up): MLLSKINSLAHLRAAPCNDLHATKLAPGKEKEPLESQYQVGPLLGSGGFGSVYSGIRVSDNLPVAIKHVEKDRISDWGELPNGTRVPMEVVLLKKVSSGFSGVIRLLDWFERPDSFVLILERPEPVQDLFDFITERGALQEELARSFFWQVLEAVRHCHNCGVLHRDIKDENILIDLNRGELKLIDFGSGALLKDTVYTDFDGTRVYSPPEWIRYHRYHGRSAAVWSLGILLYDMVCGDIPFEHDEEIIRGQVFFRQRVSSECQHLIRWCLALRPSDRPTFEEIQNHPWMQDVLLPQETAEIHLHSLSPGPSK
# UniProt A8CG34, sequence (A8CG34 whole entry, looked up): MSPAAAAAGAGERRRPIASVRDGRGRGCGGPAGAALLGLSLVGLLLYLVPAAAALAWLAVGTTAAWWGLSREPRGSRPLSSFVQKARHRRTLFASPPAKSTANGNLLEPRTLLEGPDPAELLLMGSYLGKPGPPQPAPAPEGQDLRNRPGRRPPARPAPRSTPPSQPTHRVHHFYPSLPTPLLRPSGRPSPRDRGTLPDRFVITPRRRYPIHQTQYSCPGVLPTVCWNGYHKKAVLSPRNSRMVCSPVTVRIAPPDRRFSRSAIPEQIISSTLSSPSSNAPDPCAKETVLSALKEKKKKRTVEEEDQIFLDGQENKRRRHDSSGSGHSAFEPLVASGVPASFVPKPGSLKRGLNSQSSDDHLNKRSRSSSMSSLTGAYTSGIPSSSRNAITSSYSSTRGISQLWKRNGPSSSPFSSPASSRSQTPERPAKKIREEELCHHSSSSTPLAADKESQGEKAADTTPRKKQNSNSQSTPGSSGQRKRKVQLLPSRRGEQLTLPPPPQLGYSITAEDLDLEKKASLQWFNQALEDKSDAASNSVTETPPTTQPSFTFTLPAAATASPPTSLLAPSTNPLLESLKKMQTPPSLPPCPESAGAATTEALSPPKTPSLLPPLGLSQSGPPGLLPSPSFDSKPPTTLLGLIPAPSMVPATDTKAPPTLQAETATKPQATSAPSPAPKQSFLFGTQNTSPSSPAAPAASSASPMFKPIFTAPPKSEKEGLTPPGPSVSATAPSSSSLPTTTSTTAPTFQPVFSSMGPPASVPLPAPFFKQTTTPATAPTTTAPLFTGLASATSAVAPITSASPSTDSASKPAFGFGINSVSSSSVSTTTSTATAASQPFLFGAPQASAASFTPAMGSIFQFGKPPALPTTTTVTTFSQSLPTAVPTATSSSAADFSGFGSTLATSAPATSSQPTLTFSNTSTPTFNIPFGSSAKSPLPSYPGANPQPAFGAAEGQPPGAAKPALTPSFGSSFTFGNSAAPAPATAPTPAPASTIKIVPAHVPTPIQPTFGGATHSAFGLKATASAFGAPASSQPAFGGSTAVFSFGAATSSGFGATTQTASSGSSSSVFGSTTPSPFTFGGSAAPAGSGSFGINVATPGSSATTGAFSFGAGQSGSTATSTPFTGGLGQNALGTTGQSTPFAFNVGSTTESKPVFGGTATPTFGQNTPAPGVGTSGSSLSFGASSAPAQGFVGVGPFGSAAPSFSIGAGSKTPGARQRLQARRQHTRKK
# UniProt Q9Y4D7, sequence (Q9Y4D7 whole entry, looked up): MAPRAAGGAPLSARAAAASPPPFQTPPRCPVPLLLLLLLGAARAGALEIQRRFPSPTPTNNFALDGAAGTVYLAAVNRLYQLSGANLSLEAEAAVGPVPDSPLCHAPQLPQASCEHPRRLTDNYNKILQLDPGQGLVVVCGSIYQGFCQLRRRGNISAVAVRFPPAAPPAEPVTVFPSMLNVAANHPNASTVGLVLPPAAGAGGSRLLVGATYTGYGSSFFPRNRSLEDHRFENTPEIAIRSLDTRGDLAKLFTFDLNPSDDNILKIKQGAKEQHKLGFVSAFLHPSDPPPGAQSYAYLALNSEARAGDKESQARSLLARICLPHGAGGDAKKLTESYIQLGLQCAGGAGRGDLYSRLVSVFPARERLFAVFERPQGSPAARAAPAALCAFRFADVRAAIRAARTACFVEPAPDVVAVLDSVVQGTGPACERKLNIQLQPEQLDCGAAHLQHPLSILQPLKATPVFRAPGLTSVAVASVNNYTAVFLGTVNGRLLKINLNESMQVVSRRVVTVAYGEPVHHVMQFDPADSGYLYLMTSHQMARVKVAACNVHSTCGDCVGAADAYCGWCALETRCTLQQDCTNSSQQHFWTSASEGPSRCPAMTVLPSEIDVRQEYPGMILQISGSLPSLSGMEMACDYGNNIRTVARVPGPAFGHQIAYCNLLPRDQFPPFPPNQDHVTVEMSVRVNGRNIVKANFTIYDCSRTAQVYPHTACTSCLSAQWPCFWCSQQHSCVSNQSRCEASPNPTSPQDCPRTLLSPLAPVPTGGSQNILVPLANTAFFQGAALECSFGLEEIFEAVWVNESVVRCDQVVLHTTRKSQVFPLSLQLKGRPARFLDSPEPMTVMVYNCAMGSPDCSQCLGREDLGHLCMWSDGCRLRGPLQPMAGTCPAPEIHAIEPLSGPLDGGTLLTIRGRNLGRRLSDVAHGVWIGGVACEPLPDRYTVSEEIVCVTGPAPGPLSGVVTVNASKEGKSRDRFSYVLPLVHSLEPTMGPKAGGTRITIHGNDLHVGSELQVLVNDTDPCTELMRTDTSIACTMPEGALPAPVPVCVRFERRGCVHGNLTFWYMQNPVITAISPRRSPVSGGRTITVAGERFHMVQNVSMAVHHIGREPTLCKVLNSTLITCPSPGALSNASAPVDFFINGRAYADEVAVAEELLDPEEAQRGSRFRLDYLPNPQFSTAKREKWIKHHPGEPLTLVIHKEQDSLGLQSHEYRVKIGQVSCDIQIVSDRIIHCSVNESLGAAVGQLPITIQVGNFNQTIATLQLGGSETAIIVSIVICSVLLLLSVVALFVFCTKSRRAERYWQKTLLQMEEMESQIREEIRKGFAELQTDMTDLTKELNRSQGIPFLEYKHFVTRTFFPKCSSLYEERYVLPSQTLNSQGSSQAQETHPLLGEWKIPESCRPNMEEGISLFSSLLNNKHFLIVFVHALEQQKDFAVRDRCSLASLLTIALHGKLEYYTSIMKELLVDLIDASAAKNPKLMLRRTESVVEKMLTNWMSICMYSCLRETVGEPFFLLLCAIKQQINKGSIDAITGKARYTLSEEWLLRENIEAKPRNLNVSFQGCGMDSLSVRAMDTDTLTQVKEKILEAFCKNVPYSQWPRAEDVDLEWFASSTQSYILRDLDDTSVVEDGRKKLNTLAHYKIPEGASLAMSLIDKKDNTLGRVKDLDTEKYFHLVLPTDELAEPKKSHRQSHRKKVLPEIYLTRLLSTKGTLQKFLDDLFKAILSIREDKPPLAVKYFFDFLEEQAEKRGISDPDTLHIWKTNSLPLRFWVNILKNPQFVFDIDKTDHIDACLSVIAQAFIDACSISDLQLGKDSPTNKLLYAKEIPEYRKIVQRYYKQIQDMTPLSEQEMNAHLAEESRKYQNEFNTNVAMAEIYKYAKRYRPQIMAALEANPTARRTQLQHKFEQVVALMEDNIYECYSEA
# UniProt Q16816, sequence (Q16816 whole entry, looked up): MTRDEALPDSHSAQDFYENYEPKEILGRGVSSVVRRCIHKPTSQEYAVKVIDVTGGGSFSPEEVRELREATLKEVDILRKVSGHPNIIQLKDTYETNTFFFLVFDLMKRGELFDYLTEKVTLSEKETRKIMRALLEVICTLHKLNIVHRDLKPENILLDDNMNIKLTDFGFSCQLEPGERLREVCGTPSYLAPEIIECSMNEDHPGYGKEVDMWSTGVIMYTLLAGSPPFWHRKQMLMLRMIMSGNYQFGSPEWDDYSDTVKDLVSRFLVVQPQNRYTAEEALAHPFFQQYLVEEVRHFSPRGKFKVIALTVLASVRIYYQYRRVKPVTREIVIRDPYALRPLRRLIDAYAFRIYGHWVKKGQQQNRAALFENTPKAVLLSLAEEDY
# UniProt Q9Y570, sequence (Q9Y570 whole entry, looked up): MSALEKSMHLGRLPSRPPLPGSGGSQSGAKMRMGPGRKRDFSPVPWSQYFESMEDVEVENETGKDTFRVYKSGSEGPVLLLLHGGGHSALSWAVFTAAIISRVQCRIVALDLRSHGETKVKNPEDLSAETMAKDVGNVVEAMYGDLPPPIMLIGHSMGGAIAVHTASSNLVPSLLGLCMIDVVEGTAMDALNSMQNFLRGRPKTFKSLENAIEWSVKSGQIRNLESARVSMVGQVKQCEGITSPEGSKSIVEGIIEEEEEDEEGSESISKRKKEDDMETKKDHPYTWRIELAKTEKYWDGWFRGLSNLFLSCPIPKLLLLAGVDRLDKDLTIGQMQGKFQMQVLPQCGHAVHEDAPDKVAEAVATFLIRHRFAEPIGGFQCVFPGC
# UniProt Q16877, sequence (Q16877 whole entry, looked up): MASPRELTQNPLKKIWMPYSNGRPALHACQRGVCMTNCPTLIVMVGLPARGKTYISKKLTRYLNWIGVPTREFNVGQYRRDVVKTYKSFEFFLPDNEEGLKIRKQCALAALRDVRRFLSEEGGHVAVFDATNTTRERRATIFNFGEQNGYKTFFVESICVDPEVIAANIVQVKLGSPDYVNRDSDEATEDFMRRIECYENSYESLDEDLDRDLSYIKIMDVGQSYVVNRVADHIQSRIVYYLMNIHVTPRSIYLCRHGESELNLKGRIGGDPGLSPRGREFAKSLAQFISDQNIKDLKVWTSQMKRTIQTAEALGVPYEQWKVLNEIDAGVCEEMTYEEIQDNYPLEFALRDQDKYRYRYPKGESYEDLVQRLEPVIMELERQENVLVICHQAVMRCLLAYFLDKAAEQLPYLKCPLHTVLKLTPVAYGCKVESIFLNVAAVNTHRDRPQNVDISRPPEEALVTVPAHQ
Target,log2 fold change (ibrutinib),log2 fold change (ralimetinib),log2 fold change [1],log2 fold change [2],log2 fold change [3],log2 fold change [4],log2 fold change [5],log2 fold change [6],log2 fold change [7],log2 fold change [8]
PCBP2 (UniProt F8W0G4),-0.27,-0.061,-0.282,-0.175,-0.045,-0.083,0.049,,,
PPP2R5B (UniProt Q15173),0.042,0,-0.046,-0.055,,0.009,0.08,0.033,0.026,-0.053
PHKG1 isoform 2 (UniProt Q16816),,0.02,-0.016,-0.003,-0.117,-0.196,-0.02,0.595,0.017,-0.086
POLR2F (UniProt U3KPV3),,,,,,0.223,,,,
PLXND1 (UniProt Q9Y4D7),0.138,-0.081,-0.07,0.046,-0.023,0.112,0.218,,-0.033,
PFN1 (UniProt I3L3D5),-0.045,0.045,-0.033,,-0.013,,0,-0.053,,0.031
"PPT2, A0A140T9Y1",,,,,-0.142,,,,,
PPME1 (UniProt Q9Y570),-0.038,,,-0.238,,-0.018,,-0.072,,-0.077
PPP2CA (UniProt E7ESG8),,,,,0.239,,,,,
PHF14 (UniProt O94880),-0.014,-0.024,-0.055,,0.454 (active),-0.003,-0.042,0.03,,-0.128
PCBP2 (UniProt F8VRH0),,0.087,-0.033,0.051,0.129,,0.012,-0.014,0.017,0.027
NA (UniProt Q4G0T1),,0.016,-0.096,-0.119,,-0.061,-0.151,,-0.158,
PYGO2 (UniProt Q9BRQ0),0.064,0.151,-0.122,-0.001,0.005,0.044,-0.061,,0.011,
PIM1 isoform 2 (UniProt P11309),-0.138,0.042,0.122,-0.038,-0.014,0.054,0.054,,0.01,
POM121C (UniProt A8CG34),-0.167,-0.127,0.016,0.028,,,-0.028,0.008,,0.034
POLR2M (UniProt Q6EEV4),0.005,,,-0.109,,0.007,,-0.07,0.157,0.078
PPIC (UniProt P45877),0.278,-0.17,0.057,-0.021,-0.139,0.138,0.05,,0.102,
"PHGDH, A0A286YFE1",0.032,,,,,-0.458,,0.084,,0.107
"PDIA4, A0A499FI48",,,,,,-0.017,,,-0.066,
PHOSPHO2 (UniProt C9JD35),,,,,,,,,0.09,
PFKFB4 (UniProt Q16877),0.022,0.1,-0.032,-0.004,,-0.008,0.093,-0.005,-0.003,0.011
PRR4 (UniProt Q16378),,-0.188,0.305,1.86,1.73,,0.1,-0.009,,-0.23
PPP1R12B isoform 6 (UniProt O60237),0.019,0.01,-0.251,0.095,,0.106,-0.012,-0.112,0.142,-0.194

# From the supplement of paper PMC10849652
